Test results taken from publication PMC12136788.
Where a chain is given by its changes, count along the chain named. In all, about 24,000 sequences were measured (“enrichment r”: median about 0.99, highest 2% from about 3.7 on). This is one part of a sample in which the highest values are shown more often than they occur.

T1: UNK ZnF1-3 (human, UniProt Q9C0B0 31-174)
T1 sequence: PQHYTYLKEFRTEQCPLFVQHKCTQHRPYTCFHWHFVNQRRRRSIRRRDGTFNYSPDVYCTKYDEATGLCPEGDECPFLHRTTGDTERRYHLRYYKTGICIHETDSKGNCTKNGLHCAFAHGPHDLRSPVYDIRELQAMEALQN

B1: chrX:77155053:77155054:+_ENSG00000131174_ENST00000481445|hu_hu|motif|central (ssRNA)
RNA: GGGAGUUCUACAGUCCGACGAUCCGAACUUGGAGACGAUUUAGUGCGCUUUUGACCAAGGGAAACAUCGUGAAGGUGAAGCGGGAACUGCGGCAAUACAGCUGCUGCUUUGGUGCCAAUUCGCUUCAGGUACCCUUGAAGUGACAACAGAGGAUUGAGCAUCA
B2: chr2:153237265:153237266:-_ENSMUSG00000061411_ENSMUST00000109784|mus_mus|mus_mus_mus_hu_False|1_18 (ssRNA)
RNA: GGGAGUUCUACAGUCCGACGAUCAAAAAAAAAAAAAAAAAAGUGUCCUUGUGCCCAAAGUCUCAGGUGCUUGGAGUGUGGCUAGAAACAGCUCUUUUGGAUCCCACCUCUUUCAAAAAACAGUGUAACCAACUGGUAGGCAGGCAACAGAGGAUUGAGCAUCA
B3: chr2:153237265:153237266:-_ENSMUSG00000061411_ENSMUST00000109784|mus_mus|mus_mus_mus_hu_False|18_18 (ssRNA)
RNA: B2 RNA with A137G, G138A, C140G, A141C, G142A
B4: chr2:153237265:153237266:-_ENSMUSG00000061411_ENSMUST00000109784|mus_mus|mus_mus_mus_hu_False|18_78 (ssRNA)
RNA: B2 RNA with G66A, A137G, G138A, C140G, A141C, G142A
B5: chr2:153237265:153237266:-_ENSMUSG00000061411_ENSMUST00000109784|mus_mus|mus_mus_mus_hu_False|18_58 (ssRNA)
RNA: B2 RNA with U78C, G79A, A137G, G138A, C140G, A141C, G142A
B6: chr5:71490711:71490712:+_ENSG00000131711_ENST00000296755|hu_hu|motif|central (ssRNA)
RNA: GGGAGUUCUACAGUCCGACGAUCCACAGGAGUGGGCACCUGGCCAGUGAGAUCCUUUUGGGUGGCCAGUGGCUGCUUCAGAAAGUCGGGAUGUUUGAGCUUUUCCAACCCUUCCAGGAUGUUGUACUGGGUGCUGUUCCCAGGCAACAGAGGAUUGAGCAUCA
B7: chr2:153237265:153237266:-_ENSMUSG00000061411_ENSMUST00000109784|mus_mus|mus_mus_mus_hu_False|18_28 (ssRNA)
RNA: B2 RNA with A115G, A137G, G138A, C140G, A141C, G142A
B8: chr11:46405157:46405158:+_ENSG00000110492_ENST00000395566|hu_hu|hu_hu_hu_mus_False|8_58 (ssRNA)
RNA: GGGAGUUCUACAGUCCGACGAUCCCCUCCCCACUUUGGGCACUUGGUGUGGGCGUGAGAGGACAGGCGUGAUUGACAAAGCUAACGGGAAGACAAAAGGCACUGGUGGGUUAUAUCUUGGGCCUGUGAGAGGGAGGGGCUCCGCAACAGAGGAUUGAGCAUCA
B9: 55264158_55264526_802_CDS_ENSMUSG00000022185_ENSMUST00000148754|mouse|control|control (ssRNA)
RNA: GGGAGUUCUACAGUCCGACGAUCGAUGGACCUCCGGGUUAAGGUAUCUCCUAAUGUUACUUUCUUUACUUCGUGCUCCACAGGUGGGGGCAAGGCAACCUCCACUGACACCUGGGGUGGCGCCGGCAGCUCGGCUUCAGGCUCCAACAGAGGAUUGAGCAUCA
B10: chrX:71549400:71549401:+_ENSMUSG00000019087_ENSMUST00000019231|mus_hu|mus_mus_mus_hu_False|18_48 (ssRNA)
RNA: GGGAGUUCUACAGUCCGACGAUCGCAGUAGGAAGAGGGAAGCUCUUCAGUCCAGUGCGCUGCAGGGUGGGAAAGCAACAACACGGAACCAAUACUCCCCUCAACCCCCCCACUGGCAUGUCACACAACAAUCUGGGUCAAAGACAACAGAGGAUUGAGCAUCA
B11: chr6:42636609:42636610:-_ENSMUSG00000036667_ENSMUST00000045054|mus_hu|FALSE|FALSE (ssRNA)
RNA: GGGAGUUCUACAGUCCGACGAUCGGCAUCAAUACAGUAAACCCCCAGGGAGUCUUUCACUUCUGGCUCAACCUUUGCAUCCACUCCAGAGCCCUCGAGGAUUUUGGCCAAAGGUGCCAGGGAUGGGUGUACACCAAUGGGAGCCAACAGAGGAUUGAGCAUCA
B12: chr18:65376317:65376318:+_ENSMUSG00000024589_ENSMUST00000163516|mus_mus|motif|central (ssRNA)
RNA: GGGAGUUCUACAGUCCGACGAUCUGCUAUACCAACAGAAAACUAUCCCUUUCCUAGGAAACACUAGACAGGCUCAUGUCCGGACGCGGCAGCUGCUUCUCUGGCACACUGAAAACACUCUGGGGUGGAGUGUGCAUACACAGACAACAGAGGAUUGAGCAUCA
B13: chr2:153237265:153237266:-_ENSMUSG00000061411_ENSMUST00000109784|mus_mus|mus_mus_mus_hu_False|28_58 (ssRNA)
RNA: GGGAGUUCUACAGUCCGACGAUCAAAAAAAAAAAAAAAAAAGUGUCCUUGUGCCCAAAGUCUCAGGUGCUUGGAGUGCAGCUAGAAACAGCUCUUUUGGAUCCCACCUCUUUCAGAAACAAAAUGUACCAACUGGUGAGGCAGCAACAGAGGAUUGAGCAUCA
B14: 113287723_113287843_2736_3pUTR_ENSG00000114999_ENST00000233336|human|control|control (ssRNA)
RNA: GGGAGUUCUACAGUCCGACGAUCCCUUUUUCAUUGUAAGUUCUCACAUCUCAUCAUGUUCAAGGAGGCAUUGAUUUUCUCCUCUUUUGUAAAAGUCUCACCUGACUGCAGAAAUGUUUUCUUGAGCCAAGUAGAAAUGAGGAACAACAGAGGAUUGAGCAUCA
B15: chr2:153237265:153237266:-_ENSMUSG00000061411_ENSMUST00000109784|mus_mus|mus_mus_mus_hu_False|58_58 (ssRNA)
RNA: B13 RNA with G115A
B16: chr2:153237265:153237266:-_ENSMUSG00000061411_ENSMUST00000109784|mus_mus|mus_mus_mus_hu_False|28_28 (ssRNA)
RNA: B13 RNA with C78U, A79G
B17: chr2:153237265:153237266:-_ENSMUSG00000061411_ENSMUST00000109784|mus_mus|mus_mus_mus_hu_False|1_28 (ssRNA)
RNA: B13 RNA with C78U, A79G, G137A, A138G, G140C, C141A, A142G
B18: chr2:153237265:153237266:-_ENSMUSG00000061411_ENSMUST00000109784|mus_hu|FALSE|FALSE (ssRNA)
RNA: B13 RNA with C78U, A79G, G115A
B19: chr2:153237265:153237266:-_ENSMUSG00000061411_ENSMUST00000109784|mus_mus|mus_mus_mus_hu_False|1_1 (ssRNA)
RNA: B2 RNA with A119C, C120A, G122A, U123A, G124U, U125G, A126U
B20: chr3:149686290:149686291:-_ENSG00000070087_ENST00000452853|perfect_dup|FALSE|FALSE (ssRNA)
RNA: GGGAGUUCUACAGUCCGACGAUCUCCAAGAGUCAAACCGUUGGUAAAGAAACCUUCCCGGUCUUUUCCUACAAUCAUAUCUAUUUCUACUGGCGUGAUGCUCUGGAAGACGCCCCCGGCCGUGGCUGCCCAGACGUAUUUGGCCAACAGAGGAUUGAGCAUCA
B21: 153895285_153895405_106_5pUTR_ENSG00000143614_ENST00000368655|human|control|control (ssRNA)
RNA: GGGAGUUCUACAGUCCGACGAUCGGCACAGGGGAUCCAGACCCUGCUGACGGGACUAGGGACGGGGGUAGGGGAGGGGGGCGGGCCGGACCGGGGCGGGCGGGCGGAGCAGACACUGCGGUACAGACGGGGGCAGCGGCGGCGCAACAGAGGAUUGAGCAUCA
B22: chr14:76904540:76904541:+_ENSMUSG00000022010_ENSMUST00000022587|mus_mus|FALSE|FALSE (ssRNA)
RNA: GGGAGUUCUACAGUCCGACGAUCAAAGAAAUGGAAAAAUGUCUCAGUUGGUAAACUCCUAGAUCCAUCGCCACUGGUCUACACCAUUGGGAUUUCAUGCAAUUGCAGCCAAAUUAAAAAAACAGCCCCGUGGAAAAAAAAGAGCAACAGAGGAUUGAGCAUCA

Each binder was assayed against T1, UNK ZnF1-3 (assay: nsRBNS (natural sequence RNA bind-n-seq); RBNS binding buffer (assumed for nsRBNS): 25 mM Tris pH 7.5, 150 mM KCl, 3 mM MgCl2, 0.01% Triton X-100, 500 ug/ml BSA, 20 U/ml SUPERase-In, 4 C; UNK is unkempt and MSI1 is Musashi-1; names of the RNAs are library labels; protein concentration not given here; high values mean tight binding).

Binder	binding signal
B1	0.887 enrichment R
B2	6.33 enrichment R
B3	5.16 enrichment R
B4	4.87 enrichment R
B5	4.98 enrichment R
B6	1.1 enrichment R
B7	3.55 enrichment R
B8	3.13 enrichment R
B9	0.664 enrichment R
B10	1.29 enrichment R
B11	1.69 enrichment R
B12	1.06 enrichment R
B13	3.57 enrichment R
B14	0.859 enrichment R
B15	4.5 enrichment R
B16	3.18 enrichment R
B17	3.93 enrichment R
B18	6.49 enrichment R
B19	6.8 enrichment R
B20	0.967 enrichment R
B21	0.68 enrichment R
B22	3.35 enrichment R
